Experimental data from the supplement of paper PMC6555819.

Tests used:
Experiment in all cases: PBM binding z-score (relative to random genomic background probes); higher = stronger binding; sequences stand for … in GC…GCGATTGACAGCGTAGAATGAAGG
[1] = system: FXR:RXRa (NR concentration 270 nM, RXRa partner concentration 90 nM)
Outline: (§1)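 Ligand-free nuclear receptor dimers were applied to custom Agilent 4×180K protein-binding microarrays whose double-stranded probes carried direct-repeat seeds, single-nucleotide variants, half-site ablations and random human genomic background sequences in 34-nt variable regions. Incubation lasted 1 h. Binding z-scores were computed against the random background probes from regression-normalized fluorescence.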

[2] = system: LXRa:RXRa (NR concentration 270 nM, RXRa partner concentration 90 nM)
Outline: as §1

[3] = system: LXRa homodimer (NR concentration 270 nM)
Outline: as §1

[4] = system: LXRb:RXRa (NR concentration 270 nM, RXRa partner concentration 90 nM)
Outline: as §1

[5] = system: LXRb homodimer (NR concentration 270 nM)
Outline: as §1

[6] = system: PPARa:RXRa (NR concentration 270 nM, RXRa partner concentration 90 nM)
Outline: as §1

[7] = system: PPARg:RXRa (NR concentration 180 nM, RXRa partner concentration 90 nM)
Outline: as §1

[8] = system: PPARg:RXRa 270nM:90nM, anti-RXR (NR concentration 270 nM, RXRa partner concentration 90 nM)
Outline: as §1

[9] = system: PPARg:RXRa 30nM:10nM, anti-RXR (NR concentration 30 nM, RXRa partner concentration 10 nM)
Outline: as §1

[10] = system: PPARg:RXRa 90nM:30nM, anti-RXR (NR concentration 90 nM, RXRa partner concentration 30 nM)
Outline: as §1

[11] = system: PPARg:RXRa DBDmut IVT, anti-RXR (DBD mutation: RXRa K156A/R161A, NR concentration 270 nM, RXRa partner concentration 90 nM)
Outline: as §1

[12] = system: PPARg:RXRa IVT, anti-PPARg (NR concentration 270 nM, RXRa partner concentration 90 nM)
Outline: as §1

[13] = system: PPARg DBDmut:RXRa IVT, anti-PPARg (DBD mutation: PPARg1 K132A/R137A, NR concentration 270 nM, RXRa partner concentration 90 nM)
Outline: as §1

[14] = system: PPARg DBDmut IVT, anti-PPARg (DBD mutation: PPARg1 K132A/R137A, NR concentration 270 nM)
Outline: as §1

[15] = system: PPARg homodimer (NR concentration 180 nM)
Outline: as §1

[16] = system: PXR:RXRa (NR concentration 270 nM, RXRa partner concentration 90 nM)
Outline: as §1

[17] = system: PXR homodimer (NR concentration 270 nM)
Outline: as §1

[18] = system: RARa:RXR (NR concentration 270 nM, RXRa partner concentration 90 nM)
Outline: as §1

[19] = system: RARa homodimer (NR concentration 270 nM)
Outline: as §1

[20] = system: RARb:RXRa (NR concentration 270 nM, RXRa partner concentration 90 nM)
Outline: as §1

Row | Sequence | PBM binding z-score [1] | PBM binding z-score [2] | PBM binding z-score [3] | PBM binding z-score [4] | PBM binding z-score [5] | PBM binding z-score [6] | PBM binding z-score [7] | PBM binding z-score [8] | PBM binding z-score [9] | PBM binding z-score [10] | PBM binding z-score [11] | PBM binding z-score [12] | PBM binding z-score [13] | PBM binding z-score [14] | PBM binding z-score [15] | PBM binding z-score [16] | PBM binding z-score [17] | PBM binding z-score [18] | PBM binding z-score [19] | PBM binding z-score [20]
1 | ATATGTAGGTTAAGGGCCATTCAGGTTGGTTCGC | 0.756 | 0.989 | 0.305 | 0.911 | 0.0829 | 4.43 | 7.86 | 7.32 | 6.65 | 7.62 | 7.52 | 6.88 | 2.91 | 2.4 | 1.27 | 0.874 | 0.768 | 0.938 | 0.601 | 1.5
2 | CCTAGTTGGTCAAGGTCAGACACGCTATAGGTAC | 2.19 | 2.38 | 1.11 | 2.12 | 0.541 | 2.78 | 1.85 | 2.26 | 0.813 | 1.73 | 1.83 | 2.54 | 0.343 | 0.91 | 2.01 | 2.52 | 1.51 | 2.45 | 2.36 | 3.6
3 | CGAACTAGGTCAGAACAGGGCAGTGAAGGATGAT | 1.43 | 0.861 | -0.154 | 0.436 | -0.443 | 3.09 | 5.03 | 4.3 | 1.73 | 3.33 | 7.23 | 7.22 | 1.72 | -0.191 | 1.19 | 1.26 | 0.00717 | 0.81 | 0.0682 | 3.15
4 | GCTTGTAGATCAATGTTAAGAAAGACTAAGCTAA | -0.421 | -0.43 | -0.434 | -0.517 | -0.377 | -0.584 | -0.00589 | -0.385 | -0.425 | -0.416 | 1.38 | 0.377 | -0.235 | 0.113 | -0.551 | -0.629 | -0.348 | -0.432 | -0.306 | -0.399
5 | TTACCACGGTGAAGGTCGTTGATCCCTCTGTAGA | 1.28 | 1.71 | 0.151 | 1.26 | -0.41 | 1.57 | 0.322 | 1.94 | 0.678 | 1.24 | 0.157 | 1.1 | -0.118 | -0.0664 | 0.191 | 1.13 | 0.169 | 1.59 | -0.497 | 1.17
6 | AGAATGAGGATAAGATCAGGGAAACAGAATACAT | 0.459 | -0.133 | -0.218 | -0.0492 | -0.342 | -0.0848 | 1.2 | -0.174 | 0.433 | 0.00747 | -0.0375 | -0.0536 | -0.123 | 0.538 | 0.327 | -0.171 | 0.272 | 0.067 | 0.354 | 0.0475
